From PubChem BioAssay (NCATS) come the findings set out here.

The subject of one experiment is MCC-26. The experiment can be described thus: qHTS assay to identify novel small-molecules to repurpose for Merkel cell carcinoma treatment (AID 1296009). Also: nearly all actives have a fitted effect of over 60% in size. As to conditions: MCC and control cell lines, CellTiter-Glo viability, 72 h; series mostly up to 46 µM. Put shortly:
(§1)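 Cell viability, measured as CellTiter-Glo luminescence, was normalized between DMSO and no-cell wells. The cells had been exposed to 8- or 11-point compound dilutions for 72 hr at 37 degree celsius.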

Another experiment concerns UISO. Described as above. As to conditions: MCC and control cell lines, CellTiter-Glo viability, 72 h; series mostly up to 46 µM. In a few lines: as §1
Background: ATP-based viability assays read luminescence as a measure of living cells.

Another experiment has as its system WaGa. Described as above. As to conditions: MCC and control cell lines, CellTiter-Glo viability, 72 h; series mostly up to 46 µM. In a few lines:
as §1

The test system of another experiment is MKL-2. Described as above. As to conditions: MCC and control cell lines, CellTiter-Glo viability, 72 h; series mostly up to 46 µM. Put shortly: as §1
Another experiment has as its system CASKI. As to the kind of experiment: Primary qHTS to identify gynecologic anti-cancer compounds using libraries of approved drugs and bioactive compounds (AID 1345084). Also: nearly all actives have a fitted effect of over 55% in size. As to conditions: Gynecologic cancer cell panel viability, ATPlite luminescence, 48 h; series mostly up to 57.5 µM. Put shortly:
(§2)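 Five-concentration response, 48 h; readout is ATP-driven luciferase luminescence.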

Another experiment has as its system Es-2. The description is as above. As to conditions: Gynecologic cancer cell panel viability, ATPlite luminescence, 48 h; series mostly up to 57.5 µM. Put shortly: as §2
The next experiment has as its system Hek293T. Described as above. As to conditions: Gynecologic cancer cell panel viability, ATPlite luminescence, 48 h, control line for the selectivity index; series mostly up to 57.5 µM. In a few lines:
as §2

The test system of another experiment is JEG-3. Described as above. As to conditions: Gynecologic cancer cell panel viability, ATPlite luminescence, 48 h; series mostly up to 57.5 µM. In a few lines: as §2
A further experiment relates to OV90. The description is as above. As to conditions: Gynecologic cancer cell panel viability, ATPlite luminescence, 48 h; series mostly up to 57.5 µM. In a few lines:
as §2

The test system of a further experiment is PA-1. The experiment is described as above. As to conditions: Gynecologic cancer cell panel viability, ATPlite luminescence, 48 h; series mostly up to 57.5 µM. In a few lines:
as §2

Another experiment concerns SKOV3. Described as above. As to conditions: Gynecologic cancer cell panel viability, ATPlite luminescence, 48 h; series mostly up to 57.5 µM. Put shortly:
as §2

Another experiment has as its system Tov-21-G. The experiment is described as above. As to conditions: Gynecologic cancer cell panel viability, ATPlite luminescence, 48 h; series mostly up to 57.5 µM. In a few lines: as §2
The subject of a further experiment is Tov112D. The experiment is described as above. As to conditions: Gynecologic cancer cell panel viability, ATPlite luminescence, 48 h; series mostly up to 57.5 µM. Put shortly: as §2
Another experiment relates to MKL-1. As to the kind of experiment: qHTS assay to identify novel small-molecules to repurpose for Merkel cell carcinoma treatment (AID 1296009). Also: nearly all actives have a fitted effect of over 60% in size. As to conditions: MCC and control cell lines, CellTiter-Glo viability, 72 h; series mostly up to 46 µM. Put shortly:
as §1

A further experiment relates to MCC-13. Described as above. As to conditions: MCC and control cell lines, CellTiter-Glo viability, 72 h; series mostly up to 46 µM. Put shortly:
as §1

Another experiment has as its system C33A. The experiment can be described thus: Primary qHTS to identify gynecologic anti-cancer compounds using libraries of approved drugs and bioactive compounds (AID 1345084). Also: nearly all actives have a fitted effect of over 55% in size. As to conditions: Gynecologic cancer cell panel viability, ATPlite luminescence, 48 h; series mostly up to 57.5 µM. Put shortly:
as §2
Background: Quantitative high-throughput screening tests each substance at several concentrations.

The subject of another experiment is HeLa. The experiment is described as above. As to conditions: Gynecologic cancer cell panel viability, ATPlite luminescence, 48 h; series mostly up to 57.5 µM. Put shortly: as §2

Results filed as inconclusive are left out. Calls of active or inactive are those of the source. Calls follow the shape of the dose curve; as a rule, active = well fitted curve in the direction sought with a large enough effect; inconclusive = small, poorly fitted or top-dose-only effect, or another doubt; inactive = no such curve, though single readings can be large; an effect the other way counts as inactive or inconclusive.
Potency is read from the fitted curve at half-maximal effect.

On to `N=c1ccn2c(n1)O[C@H]1[C@@H](O)[C@@H](CO)O[C@H]12`, for which, in the experiment with MCC-26, the Potency result was “inactive”. Further, the Potency in the experiment with UISO is 0.526 µM (active); in the experiment on WaGa, 2.09 µM (active).

Turning to `Cn1c(Nc2ccc(C(F)(F)F)cc2)nc2cc(Oc3ccnc(-c4ncc(C(F)(F)F)[nH]4)c3)ccc21`, the Potency result in the experiment with MCC-26 is “inactive”. The Potency in the experiment with UISO is 3.72 µM (active); in the experiment with WaGa it was 18.7 µM (active).

For `CC1=C(C(=O)Nc2cc3cn[nH]c3cc2F)C(c2ccc(Cl)cc2F)N=C(c2ccnc(Cl)c2)N1` (centres undefined), the Potency entry in the experiment with MCC-26, in the experiment on CASKI, in the experiment on Es-2, with Hek293T, in the experiment on JEG-3 and with OV90 was “inactive” each time. In addition, the Potency entry in the experiment on PA-1, in the experiment on SKOV3, with Tov-21-G and in the experiment with Tov112D was “inactive” each time. Also, the Potency in the experiment with MKL-2 was 20.9 µM (active); with WaGa, 10.5 µM (active).

On to `C=CC(=O)Nc1cccc(Nc2nc(NC3CCC(N(C)C)CC3)nc3c2ncn3C(C)C)c1` (centres undefined), for which the Potency was 0.0074 µM (active) with MKL-1, 0.0166 µM (active) with MKL-2 and 0.418 µM (active) with UISO.

In the case of `CC(C)N1[N]C(=C2C=c3cc(O)ccc3=N2)c2c(N)ncnc21`, the Potency is 14.8 µM (active) in the experiment with MCC-26, 10.5 µM (active) in the experiment on MKL-1, 0.833 µM (active) in the experiment on UISO and 5.9 µM (active) with WaGa.

For the molecule `CS[C@H]1SC[C@@H]2C(=O)N(C)[C@H](C(C)C)C(=O)OC[C@H](NC(=O)c3cnc4ccccc4n3)C(=O)N[C@H](C)C(=O)N(C)[C@@H]1C(=O)N(C)[C@H](C(C)C)C(=O)OC[C@H](NC(=O)c1cnc3ccccc3n1)C(=O)N[C@H](C)C(=O)N2C`, the Potency was 0.0296 µM (active) in the experiment with MCC-13 and 0.0026 µM (active) with UISO. In the experiment with WaGa, the Potency result was “inactive”.

With `FC(F)c1nc2ccccc2n1-c1nc(N2CCOCC2)nc(N2CCOCC2)n1`, in the experiment with MCC-13, the Potency result is “inactive”. Further, the Potency is 2.24 µM (active) in the experiment with CASKI; 14.1 µM (active) with Es-2; 2.24 µM (active) in the experiment on Hek293T; 2 µM (active) with PA-1; 2.82 µM (active) in the experiment on SKOV3.

`Cn1cnc2c(F)c(Nc3ccc(Br)cc3F)c(C(=O)NOCCO)cc21`: the Potency entry in the experiment with MCC-26, in the experiment on MKL-1, in the experiment with MKL-2, in the experiment with UISO, with WaGa and in the experiment with C33A was “inactive” each time. The Potency result in the experiment with CASKI, in the experiment with HeLa, with Hek293T, with JEG-3, in the experiment with SKOV3 and in the experiment with Tov112D was “inactive” in each case. The Potency with OV90 is 0.224 µM (active).

Turning to `C=Cc1c(C)c2cc3nc(cc4[nH]c(cc5nc(cc1[nH]2)C(C)=C5CCC(=O)O)c(CCC(=O)OC)c4C)[C@@]1(C)C3=CC=C(C(=O)OC)[C@H]1C(=O)OC`, the Potency in the experiment with MCC-26 is 2.96 µM (active); with MKL-1, 0.0469 µM (active); with MKL-2, 0.0418 µM (active); in the experiment with UISO, 0.469 µM (active).

Take `Oc1ccc([C@@H]2Oc3ccc(O)cc3[C@@H]3CCC[C@@H]32)cc1`: the Potency result with MCC-26, in the experiment on C33A, with Es-2, with OV90 and with Tov-21-G was “inactive” throughout. Moreover, the Potency in the experiment with UISO is 18.7 µM (active).

Consider `Nc1ncn([C@@H]2O[C@H](CO)[C@@H](O)[C@@H]2O)c(=O)n1`, for which the Potency entry in the experiment with MKL-1 and with MKL-2 was “inactive” throughout.

Turning to `COc1cc(OC)cc(-c2ccc3ncc4ccc(=O)n(-c5ccc(N6CCNCC6)c(C(F)(F)F)c5)c4c3c2)c1`, the Potency in the experiment with MKL-1 was 18.7 µM (active); in the experiment with MKL-2, 8.33 µM (active); with UISO, 16.6 µM (active).

Consider `O=C(Nc1cccc(Nc2ncc(Br)c(NCCc3cnc[nH]3)n2)c1)N1CCCC1`, for which the Potency was 11.8 µM (active) with MCC-26, 5.9 µM (active) in the experiment with MKL-2, 16.6 µM (active) in the experiment with UISO and 2.96 µM (active) with WaGa.

With `O=C(Nc1nnc(-c2ccco2)o1)c1cc(-c2ccccc2)nc2ccccc12`, in the experiment on MCC-26, the Potency entry is “inactive”.

Regarding `COc1cc2c(cc1O)CCC1C2CC[C@@]2(C)C1CC[C@@H]2O` (some centres undefined), in the experiment with MCC-26, the Potency result is “inactive”.

`CC(C)(C)c1nc2c3cc[nH]c(=O)c3c3cc(F)ccc3c2[nH]1`: the Potency result with MCC-26, in the experiment with MKL-1, in the experiment with MKL-2 and with WaGa was “inactive” throughout.

For `Cc1cncc2cccc(S(=O)(=O)N3CCCN(C(=O)CN)C[C@@H]3C)c12`, the Potency entry in the experiment on MCC-26, in the experiment on MKL-2, in the experiment on UISO, in the experiment with C33A, in the experiment on CASKI and in the experiment on Es-2 was “inactive” in each case. Further, the Potency result in the experiment with Hek293T, in the experiment on JEG-3, with OV90, in the experiment on PA-1, with Tov-21-G and with Tov112D was “inactive” in each case.

For `O=C(O)c1ccc(Nc2ncc3c(n2)-c2ccc(Cl)cc2C(c2c(F)cccc2F)=NC3)cc1`, the Potency result in the experiment on MCC-26, in the experiment with MKL-2, with UISO, in the experiment on C33A, in the experiment on Es-2 and in the experiment on Hek293T was “inactive” throughout. Moreover, the Potency result in the experiment on JEG-3, in the experiment with OV90, in the experiment on SKOV3 and in the experiment with Tov-21-G was “inactive” throughout.

On to `Nc1nc(=O)n([C@H]2C[C@H](O)[C@@H](CO)O2)cc1F`, for which the Potency entry in the experiment with MCC-26 and in the experiment with MKL-2 was “inactive” throughout. In addition, the results for the Potency in the experiment on UISO and in the experiment on WaGa were 0.209 µM (active) and 0.0935 µM (active), respectively.

Consider `COc1ccc(S(=O)(=O)Nc2cccnc2Nc2ccc(O)cc2)cc1`, for which the Potency in the experiment on MCC-13 is 3.72 µM (active); in the experiment with C33A, 8.91 µM (active); in the experiment on Es-2 it was 2.24 µM (active); in the experiment on HeLa, 1.78 µM (active); in the experiment on JEG-3, 2 µM (active); in the experiment on PA-1, 1 µM (active). For the same molecule, the Potency in the experiment on SKOV3 is 6.31 µM (active); in the experiment with Tov112D it was 1.78 µM (active).

As for `O=c1[nH]c(=O)n([C@H]2C[C@@H](O)[C@@H](CO)O2)cc1F`, the Potency is 0.332 µM (active) with MCC-13 and 0.0662 µM (active) with WaGa.

With `NC(=NCCCCCCN=C(N)N=C(N)Nc1ccc(Cl)cc1)N=C(N)Nc1ccc(Cl)cc1`, the Potency result in the experiment with MCC-26 is “inactive”. For the same molecule, the Potency in the experiment with MKL-2 was 11.8 µM (active).

Take `CN1CCCN(C(=O)c2cccc(-c3ccc(C=C4C(=O)Nc5ccc(Cl)cc54)o3)c2)CC1`: the Potency entry with MCC-26 is “inactive”. Moreover, the Potency in the experiment on MKL-1 was 5.26 µM (active); in the experiment with MKL-2, 16.6 µM (active); in the experiment on WaGa, 16.6 µM (active).

For the molecule `Oc1ccc(-c2ccc(-c3cc(Nc4cccc(CNC5CC5)c4)n[nH]3)cc2)c(O)c1`, the Potency was 6.62 µM (active) with MKL-1 and 5.26 µM (active) in the experiment with UISO.

Take `NC(=O)Nc1sc(-c2ccc(F)cc2)cc1C(N)=O`: the values for the Potency in the experiment with UISO and in the experiment on WaGa were 4.69 µM (active) and 5.26 µM (active), respectively.

For `Cc1ccc([N+](=O)[O-])cc1S(=O)(=O)N(C)N=Cc1cnc2ccc(Br)cn12`, the Potency was 0.209 µM (active) with MKL-2 and 0.0418 µM (active) with UISO.

Consider `C[C@@]12C(=O)OC(=O)[C@@]1(C)C1CCC2O1`, for which the Potency is 4.18 µM (active) in the experiment on MKL-2 and 2.96 µM (active) with WaGa.

Turning to `COc1cc2ncnc(Nc3cccc(Br)c3)c2cc1OC`, the Potency result in the experiment on MKL-1 and in the experiment on WaGa was “inactive” each time.
